# AHR act: activators of human aryl hydrocarbon receptor; P35869; activation, % at 5 µM; AHR-responsive luciferase reporter cells, luminescence; 320,000 tested, 2.5% active; in the data active = activation above about 47%;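 note: 0% = vehicle wells and 100% = reference agonist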
# DAX1 inh-1: NR0B1 (DAX1) inhibition. HEK293 Gal4-DAX1 luciferase reporter, luminescence. 340,000 tested, 0.99% active. P51843. AID 504766. inhibition, % at 6.75 µM;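 active = inhibition above the mean over all tested compounds plus 3 SD, cut at about 4.2% in these data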;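 note: 0% = DAX1-transfected cells with DMSO and 100% = empty-vector control cells with DMSO; inhibition shows as a rise in luminescence from relieved DAX1 repression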
# ssDAF12 agonist: activates DAF-12 receptor from parasite S. stercoralis; HEK293 ssDAF-12/GRIP1 lit1-tk-luc reporter, luminescence; % of 3 µM dafachronic acid response; activation, % at 6.8 µM; 370,000 tested, 1% active; AID 652126;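 active = activation above the mean over all tested compounds plus 3 SD, cut at about 0.9% in these data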;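 note: 0% = DMSO-only wells and 100% = 3 µM delta7-dafachronic acid wells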
# hgDAF12 agonist: activates the H. glycines DAF-12 receptor ligand-binding domain; activation, % at 6.8 µM; HEK293 GAL4-hgDAF12 UAS-luciferase reporter, agonist luminescence; normalized to butyrate control; 370,000 tested, 1.8% active;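 active = activation above a cutoff set at the mean of all screened compounds plus 3 SD, cut at about 10% in these data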;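 note: 0% = DMSO wells and 100% = sodium butyrate wells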
# hcDAF12 agonist: H. contortus DAF-12 activation, primary screen | HEK293 hcDAF-12 lit1-tk-luc reporter, luminescence; 0% DMSO, 100% Δ7-dafachronic acid | activation, % at 6.8 µM | 370,000 tested, 1.4% active | AID 652067;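 active = activation above the mean of all tested compounds plus 3 SD, cut at about 5.5% in these data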;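 note: 100% = response to 3 µM Δ7-dafachronic acid high control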
# DAX1 inh-2: blocks DAX1 repression of SF-1 activated StAR promoter | HEK293T StAR-luciferase reporter, SF-1/DAX-1 repression relief | 370,000 tested, 1.1% active | inhibition, % at 6.8 µM;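 active = inhibition above the mean over all tested compounds plus 3 SD, cut at about 3.6% in these data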;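 note: 0% = DAX-1 cells with DMSO and 100% = cells lacking DAX-1 with DMSO; higher inhibition means more luminescence from relief of DAX-1 repression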
# DAX1 inh confirm: confirmation of human DAX1 (NR0B1) inhibitors | shares compounds with DAX1 inh-2 | 2,400 tested, 87% active | HEK293T StAR-promoter luciferase reporter, SF-1/DAX-1 repression | inhibition, % at 6.8 µM;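 active = inhibition above the average of every tested compound plus 3 SD, cut at about 3.8% in these data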;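 note: 0% = DAX-1 cells with DMSO and 100% = no DAX-1 control cells with DMSO; active compounds raise luminescence by relieving repression of the StAR reporter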
# Target sequence (P51843 whole entry, looked up): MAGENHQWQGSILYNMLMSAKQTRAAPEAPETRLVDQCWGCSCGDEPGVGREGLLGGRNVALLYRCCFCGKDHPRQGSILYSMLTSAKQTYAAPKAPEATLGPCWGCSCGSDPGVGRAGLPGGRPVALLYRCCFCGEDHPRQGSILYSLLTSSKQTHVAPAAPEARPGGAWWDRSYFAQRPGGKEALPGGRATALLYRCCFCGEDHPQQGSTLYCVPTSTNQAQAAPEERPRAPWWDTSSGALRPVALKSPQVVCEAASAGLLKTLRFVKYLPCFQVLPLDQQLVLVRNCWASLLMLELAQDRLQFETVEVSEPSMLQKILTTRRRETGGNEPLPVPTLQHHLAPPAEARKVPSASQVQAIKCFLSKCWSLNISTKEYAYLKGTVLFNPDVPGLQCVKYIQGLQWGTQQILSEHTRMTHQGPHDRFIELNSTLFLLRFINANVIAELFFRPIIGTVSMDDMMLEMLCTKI
# SF1 AF2mut Luc: counter-screen for DAX1 inhibitors: nonselective inhibitors with SF-1 AF2 mutant. shares compounds with DAX1 inh-2. HEK293 StAR-luciferase, luminescence. 2,400 tested, 78% active. inhibition, % at 6.8 µM;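 active = inhibition above the mean of all tested compounds plus 3 SD, cut at about 3% in these data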;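 note: 0% = DAX-1 transfected cells with DMSO and 100% = cells without DAX-1 with DMSO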
# * hit, by the source's call; . = not tested or not shown; ! = not confirmed by another sample. Sampled rows, rich in hits. Any-hit rate of the full collection: about 5.7%.
SMILES,AHR act,DAX1 inh-1,ssDAF12 agonist,hgDAF12 agonist,hcDAF12 agonist,DAX1 inh-2,DAX1 inh confirm,SF1 AF2mut Luc
CCN1C(=O)C2CCCCN2c2ccc(C(=O)NCCOC)cc21 (stereo not drawn),9.4,-0.2,-0.3,-2.5,0.1,0.4,.,.
COc1ccccc1-c1nnc(NC(=O)c2ccc3c(c2)OCO3)s1,3.8,-0.9,-0.7,0.1,-0.9,-0.2,.,.
O=C(Nc1cccc([N+](=O)[O-])c1)c1cnccn1,4.2,-0.8,-1.1,-2.4,-1.9,0.2,.,.
Cc1ccc2oc(C(=O)N3CCN(Cc4ncccc4C)CC3)c(C)c2c1,1.9,-0.3,-1.1,-0.9,-1.3,-0.8,.,.
COc1cc2c3c(c1OC)C(=O)CC3CCCC2 (stereo not drawn),.,.,-1.5,3.8,-1.7,-0.9,.,.
Cc1ccnc(NC(=O)CC(NC(=O)c2ccccc2Cl)c2ccccc2)c1 (stereo not drawn),-0.5,3.3,-0.4,11.4*,2.1,6.1*,7.0*,7.0*
COCCn1c(C)cc(C(=O)COC(=O)c2ccc(Cl)c(S(N)(=O)=O)c2)c1C,0.6,0.7,-0.7,3.0,2.3,5.5*,8.7*,0.7
Cc1cccc(N2CCN(C(=O)c3[nH]c(C(F)(F)F)nc3-c3ccccc3)CC2)c1C,.,.,-0.5,-3.6,-1.2,10.4*,9.8*,-6.2
CCc1sc(C(=O)Nc2ccc3c(c2)OCO3)cc1C,9.9,0.3,0.1,10.8*,3.4,7.6*,9.3*,6.5*
COc1ccc(OCC(=O)Nc2ccc3nc(C)sc3c2)cc1,-0.6,0.1,-0.7,0.7,-1.2,-0.1,.,.
O=C(Nc1ccc(F)cc1F)c1csc(-c2cccs2)n1,28.7,2.8,2.1*,12.7*,5.1,7.0*,9.3*,6.7*
COc1cc2c(c(OC)c1OC)-c1ccc(OC)c(=O)cc1C(NC(=O)c1ccccc1)CC2 (stereo not drawn),.,1.0,-0.7,-5.1,0.6,4.7*,15.6*,-6.2
COC(=O)CSc1nc(-c2cccs2)ccc1C#N,10.2,4.0,1.8*,11.9*,6.5*,5.9*,9.9*,8.2*
COc1ccc(-c2ccc(NC(=O)c3ccc(Br)o3)cc2)nn1,-4.5,1.1,-0.4,4.5,0.0,5.2*,5.6*,4.2*
CCOc1cc(NC(=S)NCC2CCCO2)c(OCC)cc1NC(=O)CC(C)C (stereo not drawn),16.0,-1.2,-1.8,0.7,-2.2,-0.8,.,.
C/C(=N\NC(=O)c1ccn(C)n1)c1ccc(NC(=O)c2cccc(F)c2)cc1,14.8,0.5,0.2,8.8,1.6,8.4*,-2.4,-1.5
Cc1cc(Cl)ccc1OCc1cn2cccnc2n1,-3.8,1.4,-1.3,10.7*,2.3,8.0*,8.3*,4.0*
CCCCCCCCN1CC(Cc2cc3ccccc3c3ccccc23)N(c2ccccc2)c2ccccc2C1=O (stereo not drawn),.,.,-0.6,0.3,-0.4,-1.1,.,.
Cc1ccc2c(C)c(C(=O)Nc3nnc(C)s3)oc2c1,13.7,0.7,-0.6,0.5,-0.9,0.3,.,.
COc1ccc(NC(=O)/C=C/c2cc(Br)ccc2OC)cc1,27.9,-1.1,-0.7,2.8,1.5,-0.6,.,.
Cc1nc2sccn2c1P(c1c(C)nc2sccn12)c1c(C)nc2sccn12,-1.2,0.1,-0.5,-3.8,-0.5,-0.2,.,.
CC(NC(=O)C1CCCN1C(=O)OC(C)(C)C)C(=O)OCc1ccccc1 (stereo not drawn),.,.,-1.4,1.4,-1.4,1.5,.,.
COc1c(C=O)c2c(c(OC)c1OC)-c1ccc(OC)c(=O)cc1C(NC(C)=O)CC2 (stereo not drawn),.,-0.6,-0.4,-3.8,1.9,5.1*,21.0*,-8.3
O=C(N[C@H](Cc1ccccc1)C(=O)N1CCN(CC(=O)N2CCCC2)CC1)[C@H]1O[C@@H](n2ccc(=O)[nH]c2=O)[C@H](O)[C@@H]1O,.,.,-1.1,2.6,0.1,0.8,.,.
COc1ccc(Cc2c(-c3cccc(Br)c3)nc3ccc(Br)cn23)c(C)c1,.,.,-0.2,3.9,0.8,5.1*,3.3,3.5*
SMILES,AHR act,DAX1 inh-1,ssDAF12 agonist,hgDAF12 agonist,hcDAF12 agonist,DAX1 inh-2,DAX1 inh confirm,SF1 AF2mut Luc
Clc1cccc(-c2nc3ccc(Br)cn3c2Cc2ccccc2)c1,.,.,-0.6,4.5,1.4,6.7*,4.6*,1.2
CCc1cccc2c(C(=O)CN3C(=O)NC4(CCc5ccccc54)C3=O)c[nH]c12 (stereo not drawn),12.8,-1.2,-1.5,-9.7,-0.5,12.4*,5.9*,-3.5
CCCCn1c(N)c(N(CC(C)C)C(=O)C2CCCO2)c(=O)[nH]c1=O (stereo not drawn),-1.4,0.7,-0.4,0.0,-1.6,-0.2,.,.
COc1ccc(-c2ccc(SCC(=O)NC3CCCCC3)nn2)cc1OC,13.2,1.9,-1.2,4.7,4.2,-0.3,.,.
O=C(Nc1cccc(F)c1)Nc1ccc2c(c1)OCO2,.,3.1,0.2,9.5,5.2,7.0*,9.2*,5.3*
O=C(Nc1nnc(C2CC2)s1)c1cc2ccccc2o1,.,2.4,0.3,13.0*,3.4,6.1*,7.3*,4.8*
O=C(O)c1cccc(N/N=C/c2cn(-c3ccccc3)nc2-c2cccs2)c1,54.0*,2.4,-0.6,3.7,-0.3,6.4*,17.9*,9.2*
COc1ccc(-c2ccc(=O)n(CC(=O)NCC3COCCO3)n2)cc1 (stereo not drawn),-1.2,1.3,-0.9,-1.3,-0.8,1.4,.,.
O=C(COc1ccccc1Br)NC(=O)NC1CCCC1,.,1.8,0.5,4.8,-0.9,4.9*,7.3*,4.3*
N#CCC(=O)N/N=C\c1cccc(OC/C=C/c2ccccc2)c1,10.7,-1.9,0.3,10.9*,2.1,12.8*,14.4*,6.9*
CSc1nc2[nH]c3c(c2c2nncn12)CC(C)(C)OC3,9.0,0.0,-0.9,0.4,-1.4,-0.4,.,.
CN(C)S(=O)(=O)c1cccc(-c2nnc3n2CCCCC3)c1,-0.5,1.4,-1.3,-2.0,-0.8,0.6,.,.
O=c1[nH]c(COc2ccc(Br)cc2Cl)nc2ccccc12,16.8,1.9,-0.5,6.0,2.8,7.4*,7.7*,4.8*
COc1ccc(OCc2cc(C(=O)NC(C)c3csc(C)n3)no2)c(Cl)c1 (stereo not drawn),3.2,0.3,-0.4,8.8,1.2,1.0,.,.
CCN1C(=O)/C(=C/C=C2/SCCN2C)SC1=S,-5.7,3.9,0.1,10.2,5.8*,4.7*,10.5*,5.6*
Cc1nc(NC(=O)CSC2=NCCS2)sc1C(=O)N(C)C,-1.4,0.1,-0.8,3.4,1.7,12.5*,11.0*,4.5*

# Bioassay records as filed in PubChem.
